25 compounds from publication PMC4336329 (PLoS ONE, 2015) can be followed below.

Molecules are shown by their SMILES. Hit rate of the full screen: of about 310,000 compounds, about 14,000 (4.5%) showed an effect of 50% or more. The effect is printed as a negative number. What follows is part of a selection rich in strong results, with near analogues and random picks from the rest.
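Also: peak tail current of the secondary pulse compared with the same well before compound.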

Chain of human ether-à-go-go-related gene (hERG) potassium channel (Q12809 whole entry, looked up): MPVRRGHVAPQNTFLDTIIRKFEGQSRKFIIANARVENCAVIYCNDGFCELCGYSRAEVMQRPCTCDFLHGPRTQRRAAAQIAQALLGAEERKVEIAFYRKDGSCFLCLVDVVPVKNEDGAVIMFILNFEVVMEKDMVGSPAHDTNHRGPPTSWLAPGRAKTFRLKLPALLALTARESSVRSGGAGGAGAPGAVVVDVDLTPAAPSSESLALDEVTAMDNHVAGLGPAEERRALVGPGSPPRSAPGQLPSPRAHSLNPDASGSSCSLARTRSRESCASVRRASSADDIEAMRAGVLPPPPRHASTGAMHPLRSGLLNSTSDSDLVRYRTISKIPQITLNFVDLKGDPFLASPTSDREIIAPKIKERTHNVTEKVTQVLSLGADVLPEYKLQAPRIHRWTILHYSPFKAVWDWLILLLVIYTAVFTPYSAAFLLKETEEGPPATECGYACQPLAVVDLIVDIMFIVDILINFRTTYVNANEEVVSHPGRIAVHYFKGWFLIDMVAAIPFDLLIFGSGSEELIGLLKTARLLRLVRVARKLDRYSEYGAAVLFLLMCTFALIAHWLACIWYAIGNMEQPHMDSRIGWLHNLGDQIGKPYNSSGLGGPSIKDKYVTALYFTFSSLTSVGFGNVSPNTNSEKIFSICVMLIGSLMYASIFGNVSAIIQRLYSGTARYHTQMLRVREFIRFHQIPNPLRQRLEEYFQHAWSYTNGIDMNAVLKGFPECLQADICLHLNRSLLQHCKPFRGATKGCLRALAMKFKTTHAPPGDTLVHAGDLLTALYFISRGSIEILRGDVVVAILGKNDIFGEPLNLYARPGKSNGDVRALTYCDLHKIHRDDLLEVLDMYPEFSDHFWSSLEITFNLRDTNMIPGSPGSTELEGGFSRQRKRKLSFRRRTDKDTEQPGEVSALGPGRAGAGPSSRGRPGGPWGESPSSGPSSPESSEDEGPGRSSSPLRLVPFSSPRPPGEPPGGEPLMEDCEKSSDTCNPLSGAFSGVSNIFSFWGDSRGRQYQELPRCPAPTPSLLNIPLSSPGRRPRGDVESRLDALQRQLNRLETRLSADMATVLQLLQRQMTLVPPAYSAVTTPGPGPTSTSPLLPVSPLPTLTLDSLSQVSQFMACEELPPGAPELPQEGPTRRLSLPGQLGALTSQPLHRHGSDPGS

The assay has as its target human ether-à-go-go-related gene (hERG) potassium channel (human, UniProt Q12809). The assay can be described thus: primary screen, population patch clamp on CHO cells stably expressing hERG; higher = less effect of the substance.
For the compound `COc1ccc(-c2noc(CSc3nnc(-c4ccccc4)n3C)n2)cc1`, the “hERG current change (%, negative = inhibition) at 10uM” value was -32.8%.

As for `CC(Nc1nc(-c2ccccc2)nc2ccccc12)c1ccccc1` (stereo not shown), the “hERG current change (%, negative = inhibition) at 10uM” value is recorded as 3.47%. Take `COc1ccc(C2(C)NC(=O)N(CC3CCCCC3)C2=O)cc1` (stereo not shown): the “hERG current change (%, negative = inhibition) at 10uM” value was 9.8%. Next, `COCCNC(=S)N(Cc1cccnc1)Cc1ccc(OC)c(OC)c1.O=C(O)C(=O)O`: 9.52%; `CC1CN(S(=O)(=O)c2cccc(C(=O)Nc3ccc(S(=O)(=O)NC4=NCCCCC4)cc3)c2)CC(C)O1` (stereo not shown): -5.97%; `CCCCCc1nnc(NC(=O)c2cccc(S(=O)(=O)N3CCOCC3)c2)s1`: -41.8%. Next, `COCCNc1nc(SCC(=O)N2CCN(c3ccccc3)CC2)nc2ccccc12`: -86.9%; `Cc1ccc(NC(=O)CN2CCN(Cc3ccccc3)CC2)c(Br)c1.Cl`: -72.5%; `Cc1ccc(C(=O)N/C(=C\c2ccco2)C(=O)NCCN2CCOCC2)cc1`: -23.2%.

For `CCC/C=C(\CCC)C(NS(=O)(=O)c1ccc(C(F)(F)F)cc1)c1ccccc1` (stereo not shown), the “hERG current change (%, negative = inhibition) at 10uM” value is 15.5%.

With `Cc1cc(C)n(-c2nc(C(=O)O)cs2)n1`, the “hERG current change (%, negative = inhibition) at 10uM” value was 17.7%. As to `CC(=O)OC1N=C(c2ccccc2Cl)c2cc(Br)ccc2NC1=O` (stereo not shown), the “hERG current change (%, negative = inhibition) at 10uM” value is on record as -40.3%. Next, `Cc1ccc(C)c(-n2cc(CNCCCn3cccn3)c(-c3ccccc3)n2)c1`: -64.9%; `Cc1cccc(/C=C/C(=O)c2cc(Br)ccc(=O)c2O)c1`: 16.7%. Consider `Cn1c(=O)n(-c2cccc(Cl)c2)c(=O)n1C`, for which the “hERG current change (%, negative = inhibition) at 10uM” value came to 6.81%. For `COC(=O)CSC1=C(C#N)C(c2ccc(Cl)cc2)C(C(=O)OC)C(=O)N1` (stereo not shown) the value was 0.571%. On to `COCc1c(C(=O)Nc2nc(C)cs2)oc2ccccc12`, for which the “hERG current change (%, negative = inhibition) at 10uM” value amounted to -2.57%. For `COc1ccc(OCC(O)CN2CCN(c3ccc(Cl)cc3)CC2)cc1` (stereo not shown) the value was -30.7%; for `COc1ccccc1NC(=S)NC(=O)C(C)C`, -21.8%; for `CCn1cc(CN2CCCC(C(=O)Nc3cccc(-c4cc5ccccc5[nH]4)c3)C2)cn1` (stereo not shown), -6.49%.

For `C=CCNC(=S)/N=c1/ccccn1C`, the “hERG current change (%, negative = inhibition) at 10uM” value is listed as -5.42%. For `CCn1c(CNc2ccc(F)cc2)nnc1SCC(=O)Nc1ccccc1OC` the value was -30.2%; for `c1ccc(-c2nc(C3CCCCC3)c3ccccc3n2)cc1`, 10.7%; for `CCN(CC)CCN=Cc1c(O)n(Cc2ccccc2)c(=O)[nH]c1=O` [14739636], -31.3%. Next, `CCn1c(SCc2cccc(F)c2)nnc1-c1ccncc1`: -8.82%.
